Compound activity from PubChem BioAssay.
The list is not random: actives were taken first. Their share in the collection is about 4.6%.
Vaccinia Venus = qHTS for Stage-Specific Inhibitors of Vaccinia Orthopoxvirus: Venus Reporter Primary qHTS; Vaccinia virus Venus reporter expression, fluorescence; Potency, µM (doses to about 36.5 µM), most hits filed as inhibitors; actives 0.46% (n = 330,000); calls by dose curve; tested in A549 cells; also: nearly all actives have a fitted effect of over 30% in size
Marburg entry inh = qHTS for inhibitors of binding or entry into cells for Marburg Virus; Marburg virus pseudotyped entry inhibition, cell reporter; actives 1.8% (n = 300,000); Potency, µM (top dose mostly 37.8 µM), most hits filed as inhibitors; AID 540276, 2011; calls by dose curve; tested in HEK293 cells
Lassa entry inh = qHTS for Inhibitors of binding or entry into cells for Lassa Virus. Lassa virus pseudotype entry inhibition, cell reporter. Potency, µM (series often up to 37.9 µM), most hits filed as inhibitors. actives 1.2% (n = 300,000); calls by dose curve; tested in HEK293 cells; also: nearly all actives have a fitted effect of over 50% in size
VACV mCherry inh = qHTS for Stage-Specific Inhibitors of Vaccinia Orthopoxvirus: mCherry Reporter Primary qHTS. Vaccinia virus mCherry reporter infection, fluorescence. Potency, µM (highest dose often 36.5 µM), hits mostly inhibitors. actives 0.63% (n = 310,000). AID 720579, 2013; calls by dose curve; tested in A549 cells; also: nearly all actives have a fitted effect of over 35% in size
HCV inh = qHTS Assay for Inhibitors of Hepatitis C Virus (HCV); actives 3.4% (n = 340,000); Huh7.5.1 HCVcc-Cre infection, luciferase reporter, 44 h; Potency, µM (highest dose often 41.8 µM), actives largely listed as inhibitors; AID 651820, 2012; active = well fitted inhibition curve with a large enough effect; inconclusive = small, poorly fitted or top-dose-only effect, or another doubt; inactive = no such curve, though single readings can be large or run the other way
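Infectious HCV cell culture screen: compound-treated cells (1,000/well, pre-plated 4 h) are infected with HCVcc-Cre at roughly 0.5 moi and grown 44 h. Infection is quantified by luciferase signal after 15 min substrate incubation at room temperature.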
Of the large screens only hits and unclear results are named; the others gave an inactive call.

CCCC[C@]12Cc3cc(C#N)ccc3[C@H](O1)c1c(cc(C)n(Cc3ccccc3)c1=O)O2	none (no result: Vaccinia Venus, Lassa entry inh, VACV mCherry inh, HCV inh)
O=C(Nc1cc2c(cc1C(=O)c1ccccc1Cl)OCCO2)c1ccccc1	none (no result: Marburg entry inh, HCV inh)
COc1cccc(-c2nn(C)c3sc(C(=O)NCc4ccc(OC)cc4OC)cc23)c1	Lassa entry inh inconclusive, VACV mCherry inh inconclusive (no result: HCV inh)
CCc1cc(C(=O)N2CCCC(C(=O)c3cccc4ccccc34)C2)n(C)n1 (centres undefined)	Marburg entry inh inconclusive, HCV inh 10µM (no result: Lassa entry inh)
Cc1cc(C(=O)COc2cccc([N+](=O)[O-])c2)c(C)n1C1CC1	HCV inh 11µM (no result: Vaccinia Venus, Marburg entry inh, Lassa entry inh, VACV mCherry inh)
COc1cccc(-c2nn(C)c3sc(C(=O)N4CCN(c5ccccn5)CC4)cc23)c1	Vaccinia Venus inconclusive, Marburg entry inh inconclusive, Lassa entry inh inconclusive, VACV mCherry inh inconclusive, HCV inh 10µM
CCOC(=O)c1cnc(S[C@@H]2CC(=O)N(c3cccc(OC)c3)C2=O)nc1N	none (no result: Vaccinia Venus, Lassa entry inh, VACV mCherry inh, HCV inh)
COc1ccccc1/C=C1\Cc2ccccc2C1=O	none (no result: Marburg entry inh, Lassa entry inh)
CC(C)CC(N)c1csc(NC(=O)c2cc(C(C)(C)C)nn2Cc2ccccc2)n1 (centres undefined)	Vaccinia Venus 13µM, VACV mCherry inh 11µM (no result: Marburg entry inh, Lassa entry inh, HCV inh)
CCc1ccc2nc(N=C(N)N)nc(C)c2c1	Vaccinia Venus inconclusive, Marburg entry inh inconclusive, VACV mCherry inh inconclusive, HCV inh 5.01µM
CC(C)=CCCC(C)CN1CCC(N2CCC(C(=O)NC(C)C)CC2)CC1 (centres undefined)	HCV inh 2.82µM (no result: Vaccinia Venus, Marburg entry inh, Lassa entry inh, VACV mCherry inh)
COc1cc(C2c3c(n[nH]c3C)C(=O)N2c2ccc(Br)cc2)ccc1O (centres undefined)	HCV inh inconclusive
CCC1CN(Cc2ccc(COC)o2)Cc2cc(OC)ccc2O1 (centres undefined)	none (no result: Marburg entry inh, Lassa entry inh, HCV inh)
CCOC(=O)c1c(C)oc2c1c1c(c3ccccc32)OCN(CCCC(=O)O)C1	HCV inh 10µM (no result: Vaccinia Venus, Marburg entry inh, Lassa entry inh, VACV mCherry inh)
CC(=O)O[C@H]1[C@H]2O[C@]23[C@@H]2CC[C@]4(O)C[C@@H](O)CC[C@]4(C)C2CC[C@]3(C)[C@H]1c1ccc(=O)oc1 (some centres undefined)	Vaccinia Venus 0.032µM, VACV mCherry inh 32µM, HCV inh 3.2µM (no result: Marburg entry inh, Lassa entry inh)
Cc1ccc(-n2c(C3CC3c3ccc(Cl)cc3)n[nH]c2=S)cc1 (centres undefined)	none (no result: Vaccinia Venus, VACV mCherry inh)
COC(=O)c1cc2c([nH]c1=O)CC(c1ccccc1)CC2=O (centres undefined)	none (no result: Marburg entry inh, Lassa entry inh, HCV inh)
Cc1nn2c(NCc3ccccn3)cc(C(C)(C)C)nc2c1-c1ccccc1	HCV inh 2.51µM (no result: Vaccinia Venus, Marburg entry inh, Lassa entry inh, VACV mCherry inh)
Cn1nc(C(F)(F)F)c2cc(NC(=O)OCc3ccc(F)cc3)sc21	VACV mCherry inh inconclusive, HCV inh 10µM
Cn1c(-c2ccccc2)c(CCO)c2ccccc21	Marburg entry inh inconclusive (no result: Vaccinia Venus, VACV mCherry inh)
COc1cccc(NC(=O)Nc2nc(SC)ns2)c1	Marburg entry inh inconclusive, VACV mCherry inh inconclusive
CN(C)c1cccc(/C=C(\C#N)c2ccccc2)c1	Vaccinia Venus inconclusive, HCV inh 11.2µM (no result: Marburg entry inh, Lassa entry inh)
O=C(COc1ccc(Cl)cc1)N(c1ccccc1Cl)C1CN2CCC1CC2 (centres undefined)	Marburg entry inh inconclusive, Lassa entry inh inconclusive, HCV inh 10µM
COc1cccc(/C=N/NC(=O)c2cc3c(OC)cccc3[nH]2)c1OC	HCV inh inconclusive
CN1CCN(CCCNC(=O)c2ccc(/C=C3\Sc4ccccc4N(Cc4ccccc4F)C3=O)cc2)CC1	HCV inh 10µM (no result: Vaccinia Venus, Marburg entry inh, Lassa entry inh, VACV mCherry inh)
Cc1nn2c(NCc3ccccn3)c3c(nc2c1-c1ccccc1)CCC3	Vaccinia Venus inconclusive, Marburg entry inh inconclusive, Lassa entry inh inconclusive, VACV mCherry inh 10µM
COc1ccc(C2NC(=O)N(C)C3=C2C(=O)N(c2ccc(C)cc2)C3)cc1 (centres undefined)	none (no result: HCV inh)
Cc1nc(N=C(N)N)nc2ccccc12	Marburg entry inh inconclusive, Lassa entry inh inconclusive, HCV inh 14.1µM
Cc1ccc2nc(N=C(N)N)nc(C)c2c1	Marburg entry inh inconclusive, HCV inh 7.08µM
CSc1sc(C(=O)NCC2CC2)cc1S(=O)(=O)C(C)C	Lassa entry inh inconclusive
Cc1ccc(-c2nc(CS(=O)CC(=O)NCCCN3CCN(Cc4ccccc4)CC3)c(C)o2)cc1 (centres undefined)	Vaccinia Venus inconclusive, Marburg entry inh 11.2µM, Lassa entry inh inconclusive, VACV mCherry inh inconclusive, HCV inh 10µM
Cc1ccc(OCC(=O)c2cc(C)n(C3CC3)c2C)c([N+](=O)[O-])n1	none
COc1cccc(C(=O)Nc2nnc(-c3ccc(OC)cc3OC)s2)c1	HCV inh 10µM (no result: Lassa entry inh)
C#CCOCCOCCOCCNc1nc(N2CCN(C(=O)CCCCCCCCCCNC(=O)[C@H](CCCCN)n3cc(C[C@@H](C)CC)nn3)CC2)nc(N2CCN(C(=O)CCCCCCCCCCNC(=O)[C@H](CCCCN)n3cc(C[C@@H](C)CC)nn3)CC2)n1	Vaccinia Venus 11.2µM, VACV mCherry inh inconclusive (no result: Marburg entry inh, Lassa entry inh)
Cc1ccc(C(C)C)c(OCC(=O)Nc2ccc(N3CCOCC3)cc2N2CCOCC2)c1	Marburg entry inh inconclusive, HCV inh 31.6µM
COc1ccc(NC(=O)Nc2nnc(-c3cccs3)s2)cc1	none (no result: Lassa entry inh)
CSc1ccc(C2Nc3ccccc3-c3cc(C)nn32)cc1 (centres undefined)	Marburg entry inh inconclusive, HCV inh 10µM (no result: Vaccinia Venus, VACV mCherry inh)
CC1=C(C(N)=O)C(c2ccc(C(C)C)cc2)n2nc(SCc3ccccc3F)nc2N1 (centres undefined)	none (no result: HCV inh)
Cc1ccc2c(c1)-c1c(cnn1CC(=O)Nc1ccccc1N1CCN(C)CC1)CO2	Marburg entry inh 9.2µM, Lassa entry inh inconclusive
COc1cccc(C(=O)Nc2nnc(SCC(=O)NC3CC3)s2)c1	none
COc1ccc(-c2nn(C)c3sc(C(=O)Nc4cc(OC)c(OC)c(OC)c4)cc23)cc1OC	Marburg entry inh inconclusive, Lassa entry inh inconclusive (no result: HCV inh)
CCc1ccccc1NC(=O)Nc1cc(C(=O)NCc2ccc(C)cc2)ccc1N1CCCC1	Vaccinia Venus inconclusive (no result: Marburg entry inh, HCV inh)
CC(C)C[C@H]1COc2cccc(F)c2S(=O)(=O)N1	Marburg entry inh inconclusive (no result: Vaccinia Venus, VACV mCherry inh, HCV inh)
O=C(CCCN1CC=C(N2C(=O)N=C3C=CC=CC32)CC1)c1ccc(F)cc1 (centres undefined)	none (no result: Vaccinia Venus, Lassa entry inh, VACV mCherry inh, HCV inh)
O=C(c1cccn1-c1nnc(N2CCCC2)s1)N1CCN(c2ccccc2)CC1	none (no result: Marburg entry inh, HCV inh)
CCCCC1CN(CCNC(=O)c2ccccn2)Cc2ccccc2O1 (centres undefined)	none (no result: Marburg entry inh, Lassa entry inh, HCV inh)
C#CCOCCOCCOCCNc1nc(N2CCN(C(=O)CCCCCCCCCCNC(=O)[C@H](CCCCN)n3cc(CCO)nn3)CC2)nc(N2CCN(C(=O)CCCCCCCCCCNC(=O)[C@H](CCCN=C(N)N)n3cc(C[C@@H](C)CC)nn3)CC2)n1	Vaccinia Venus 10µM, VACV mCherry inh inconclusive, HCV inh inconclusive (no result: Marburg entry inh, Lassa entry inh)
Cc1ccccc1NC(=O)c1ccccc1OCC(=O)Nc1ccc(Br)cc1	none (no result: Marburg entry inh, Lassa entry inh, HCV inh)
CN(C)CC(CCCCC(CN(C)C)C(=O)c1ccccc1)C(=O)c1ccccc1 (centres undefined)	HCV inh 8.91µM (no result: Vaccinia Venus, Marburg entry inh, Lassa entry inh, VACV mCherry inh)
CC(C)CNC(=S)NC1CC2CCC(C1)N2Cc1ccccc1 (centres undefined)	Marburg entry inh 0.65µM
Nc1ncnc2c1nc(Sc1ccc(Cl)cc1)n2[C@H]1OC2COP(=O)(O)O[C@@H]2C1O (some centres undefined)	none (no result: Vaccinia Venus, VACV mCherry inh, HCV inh)
Cc1ccnc(NC(=O)c2cccc(S(=O)(=O)N3CCN(c4ccccc4)CC3)c2)c1	Marburg entry inh inconclusive, Lassa entry inh 5µM, VACV mCherry inh inconclusive, HCV inh inconclusive
Nc1ccc(C(=O)Nc2ccc(OC(F)(F)C(F)F)c(NC(=O)c3ccc(N)cc3)c2)cc1	VACV mCherry inh inconclusive, HCV inh 6.3µM
